Results as given in ChEMBL document CHEMBL1961873, “Compounds: GSK PKIS; Assays: Nanosyn kinase panel” (2012).

Molecular target: T1, Protein kinase C iota type (Homo sapiens) (UniProt P41743);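 further: reported figures are mean inhibition values from the GSK PKIS screen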
T1 sequence (whole entry): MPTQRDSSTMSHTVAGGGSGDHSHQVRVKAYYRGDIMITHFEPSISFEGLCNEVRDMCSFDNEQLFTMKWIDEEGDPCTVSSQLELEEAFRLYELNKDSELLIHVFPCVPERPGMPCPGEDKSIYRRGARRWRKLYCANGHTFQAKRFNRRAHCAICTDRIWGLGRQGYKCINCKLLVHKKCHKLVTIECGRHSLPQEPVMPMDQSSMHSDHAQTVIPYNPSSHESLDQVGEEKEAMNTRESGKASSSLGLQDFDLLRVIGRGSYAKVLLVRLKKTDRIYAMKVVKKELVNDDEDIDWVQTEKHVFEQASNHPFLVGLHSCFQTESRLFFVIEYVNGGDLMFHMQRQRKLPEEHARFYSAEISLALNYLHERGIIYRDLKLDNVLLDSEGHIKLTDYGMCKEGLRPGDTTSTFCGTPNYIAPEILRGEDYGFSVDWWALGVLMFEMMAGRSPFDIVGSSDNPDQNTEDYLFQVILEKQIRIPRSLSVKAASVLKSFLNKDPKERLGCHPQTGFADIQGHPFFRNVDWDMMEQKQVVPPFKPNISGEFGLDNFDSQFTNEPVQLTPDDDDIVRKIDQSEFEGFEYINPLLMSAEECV
Conditions: at 1 µM

| SMILES | inhibition |
| --- | --- |
| COc1ccc(-c2coc3ncnc(N)c23)cc1 | 3.36% |
| Cc1cc(O)cc(C)c1/C=C/c1cncc(-c2nn[nH]n2)c1 | 2.11% |
| NCc1ccc(-c2nc(-c3ccc(Cl)c(O)c3)c(-c3ccncc3)[nH]2)cc1 | -0.02% |
| Cc1ccc(C(=O)NC2CCCCC2)cc1-c1ccc(C(=O)NCC2CC2)cc1 | 2.97% |
| COc1cccc(-n2ncc3c(N/N=C/c4cccc(F)c4)ncnc32)c1 | 1.9% |
| [O-][S+]1CCN(Cc2ccc(-c3ccc4ncnc(Nc5ccc(OCc6ccccc6)c(F)c5)c4c3)o2)CC1 | 1.01% |
| COc1cc2c(cc1Nc1nc(N3CCc4ccccc43)c3cc[nH]c3n1)N(C(=O)CN(C)C)CC2 | 3.35% |
| COc1cc2ncn(-c3cc(OCc4ccccc4Cl)c(C(N)=O)s3)c2cc1OC | 0.82% |
| COc1ccccc1Nc1ncc(-c2ccccc2)o1 | 3.75% |
| c1cnn2ncc(-c3ccnc(Nc4ccc5c(c4)OCCO5)n3)c2c1 | 1.82% |
| CS(=O)(=O)CCN(CC#N)Cc1ccc(-c2ccc3ncnc(Nc4ccc(OCc5cccc(F)c5)c(Cl)c4)c3c2)o1 | 0.81% |
| CS(=O)(=O)CCNCc1ccc(-c2ccc3ncnc(Nc4ccc(OCc5cccc(F)c5)c(C(F)(F)F)c4)c3c2)o1 | 0.63% |
| COc1ccc(-c2nn3ncccc3c2-c2ccnc(Nc3ccc(Cl)c(C(F)(F)F)c3)n2)cc1 | -1.6% |
| CCn1c(-c2nonc2N)nc2ccncc21 | 1.92% |
| Nc1ncnc2occ(-c3ccc(NC(=O)Nc4cccc(C(F)(F)F)c4)cc3)c12 | 3.34% |
| CC(C)=Cc1cccc2c1/C(=N/Nc1ccc(S(N)(=O)=O)cc1)C(=O)N2 | 0.09% |
| Fc1cccc(COc2ccc(Nc3ncnc4cc(-c5ccc[nH]5)sc34)cc2Cl)c1 | 1.59% |

| SMILES | inhibition |
| --- | --- |
| CCN1CCC(CC(=O)Nc2n[nH]c3nc(-c4cccs4)c(Br)cc23)CC1 | -1% |
| NC(=O)c1ccc(-c2nc(-c3ccccn3)c(-c3ccc4c(c3)OCO4)[nH]2)cc1 | -0.05% |
| CCn1c(-c2nonc2N)nc2c(C#CC(C)(C)O)nc(OC[C@@H](N)c3ccccc3)cc21 | 0.8% |
| CCn1c(-c2nonc2N)nc2cncc(C(=O)N3CC[C@H](N)C3)c21 | 40% |
| Cc1ccc(NC(=O)c2ccnc(N3CCCC3)c2)cc1-c1ccc(C(=O)NCC2CC2)cc1 | 3.68% |
| COc1cc(C)c(NC(=O)CN(C)C)cc1Nc1nc(Nc2cccc(F)c2C(N)=O)c2cc[nH]c2n1 | 1.29% |
| CCn1c(-c2nonc2N)nc2cnc(Oc3cccc(NC(=O)c4ccc(OCCN5CCOCC5)cc4)c3)cc21 | 64.9% |
| Nc1nc(-c2ccc3c(c2)C(=Cc2cc(Br)c(O)c(Br)c2)C(=O)N3)cs1 | 0.34% |
| COc1ccc(-c2ccncc2)cc1C(N)=O | 1.27% |
| CC1=C(C(=O)Nc2ccc3[nH]ncc3c2)C(c2ccc(Cl)c(Cl)c2)CC(=O)N1 (stereo not drawn) | -0.03% |
| Fc1cccc(COc2ccc(Nc3ncnc4sc(-c5cccs5)cc34)cc2Cl)c1 | 1.19% |
| CN1CCC(C(=O)Nc2n[nH]c3nnc(-c4ccccc4)cc23)CC1 | 0.85% |
| Cc1nn(C)c2cc(N(C)c3ccnc(Nc4cccc(S(N)(=O)=O)c4)n3)ccc12 | 3.87% |
| COC(=O)Nc1nc2cc(Oc3ccc(NC(=O)Nc4cccc(C(=O)O)c4)cc3)ccc2[nH]1 | -1.28% |
| CS(=O)(=O)CCNCc1nc(-c2ccc3ncnc(Nc4ccc(F)c(Cl)c4)c3c2)cs1 | -0.18% |
| CS(=O)(=O)CCNCc1ccc(-c2ccc3ncnc(Nc4ccc(OCc5ccccc5)c(Cl)c4)c3c2)o1 | 1.11% |
| COC(=O)Nc1nc2cc(Oc3cccc(NC(=O)Nc4cc(C(F)(F)F)ccc4F)c3)ccc2[nH]1 | -0.55% |

Molecular target: Protein kinase C theta type (Homo sapiens) (UniProt Q04759);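 further: reported figure is the mean percent inhibition of PKC-theta, from the GSK PKIS screen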
Conditions: at 0.1 µM

Sequence of Protein kinase C theta type (Homo sapiens) (Q04759 whole entry, looked up): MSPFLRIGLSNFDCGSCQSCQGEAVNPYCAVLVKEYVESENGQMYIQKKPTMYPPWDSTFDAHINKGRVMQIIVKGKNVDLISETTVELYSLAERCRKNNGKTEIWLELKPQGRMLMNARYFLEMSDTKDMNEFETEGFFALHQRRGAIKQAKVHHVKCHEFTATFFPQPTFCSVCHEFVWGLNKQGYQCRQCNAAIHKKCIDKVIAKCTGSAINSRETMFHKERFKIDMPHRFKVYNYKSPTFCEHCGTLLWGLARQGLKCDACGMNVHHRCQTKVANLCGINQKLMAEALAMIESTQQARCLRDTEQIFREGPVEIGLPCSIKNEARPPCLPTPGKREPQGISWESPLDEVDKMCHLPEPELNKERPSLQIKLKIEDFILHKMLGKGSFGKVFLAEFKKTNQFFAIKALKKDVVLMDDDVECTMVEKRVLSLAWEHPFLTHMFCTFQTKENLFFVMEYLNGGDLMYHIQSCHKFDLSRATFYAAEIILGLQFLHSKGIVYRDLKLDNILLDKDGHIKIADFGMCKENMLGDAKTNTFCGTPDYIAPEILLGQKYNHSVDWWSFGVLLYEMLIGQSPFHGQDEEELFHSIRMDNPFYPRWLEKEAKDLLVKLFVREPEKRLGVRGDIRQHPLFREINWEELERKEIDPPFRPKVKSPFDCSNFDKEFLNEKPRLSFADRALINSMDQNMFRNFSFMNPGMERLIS

| SMILES | inhibition |
| --- | --- |
| COc1ccc(-c2coc3ncnc(N)c23)cc1 | 1.7% |
| Cc1cc(O)cc(C)c1/C=C/c1cncc(-c2nn[nH]n2)c1 | 2.61% |
| NCc1ccc(-c2nc(-c3ccc(Cl)c(O)c3)c(-c3ccncc3)[nH]2)cc1 | -0.02% |
| Cc1ccc(C(=O)NC2CCCCC2)cc1-c1ccc(C(=O)NCC2CC2)cc1 | 1.39% |
| COc1cccc(-n2ncc3c(N/N=C/c4cccc(F)c4)ncnc32)c1 | 0.55% |
| [O-][S+]1CCN(Cc2ccc(-c3ccc4ncnc(Nc5ccc(OCc6ccccc6)c(F)c5)c4c3)o2)CC1 | 0.77% |
| COc1cc2c(cc1Nc1nc(N3CCc4ccccc43)c3cc[nH]c3n1)N(C(=O)CN(C)C)CC2 | 1.03% |
| COc1cc2ncn(-c3cc(OCc4ccccc4Cl)c(C(N)=O)s3)c2cc1OC | -0.26% |
| COc1ccccc1Nc1ncc(-c2ccccc2)o1 | 3.4% |
| c1cnn2ncc(-c3ccnc(Nc4ccc5c(c4)OCCO5)n3)c2c1 | 2.63% |
| CS(=O)(=O)CCN(CC#N)Cc1ccc(-c2ccc3ncnc(Nc4ccc(OCc5cccc(F)c5)c(Cl)c4)c3c2)o1 | 0.98% |
| CS(=O)(=O)CCNCc1ccc(-c2ccc3ncnc(Nc4ccc(OCc5cccc(F)c5)c(C(F)(F)F)c4)c3c2)o1 | 2.4% |
| COc1ccc(-c2nn3ncccc3c2-c2ccnc(Nc3ccc(Cl)c(C(F)(F)F)c3)n2)cc1 | 1.56% |
| CCn1c(-c2nonc2N)nc2ccncc21 | -0.28% |
| Nc1ncnc2occ(-c3ccc(NC(=O)Nc4cccc(C(F)(F)F)c4)cc3)c12 | 2.55% |
| CC(C)=Cc1cccc2c1/C(=N/Nc1ccc(S(N)(=O)=O)cc1)C(=O)N2 | 1.24% |
| Fc1cccc(COc2ccc(Nc3ncnc4cc(-c5ccc[nH]5)sc34)cc2Cl)c1 | 0.25% |

| SMILES | inhibition |
| --- | --- |
| CCN1CCC(CC(=O)Nc2n[nH]c3nc(-c4cccs4)c(Br)cc23)CC1 | -1.26% |
| NC(=O)c1ccc(-c2nc(-c3ccccn3)c(-c3ccc4c(c3)OCO4)[nH]2)cc1 | 0.77% |
| CCn1c(-c2nonc2N)nc2c(C#CC(C)(C)O)nc(OC[C@@H](N)c3ccccc3)cc21 | 11.9% |
| CCn1c(-c2nonc2N)nc2cncc(C(=O)N3CC[C@H](N)C3)c21 | 5.26% |
| Cc1ccc(NC(=O)c2ccnc(N3CCCC3)c2)cc1-c1ccc(C(=O)NCC2CC2)cc1 | 1.28% |
| COc1cc(C)c(NC(=O)CN(C)C)cc1Nc1nc(Nc2cccc(F)c2C(N)=O)c2cc[nH]c2n1 | 0.13% |
| CCn1c(-c2nonc2N)nc2cnc(Oc3cccc(NC(=O)c4ccc(OCCN5CCOCC5)cc4)c3)cc21 | 20% |
| Nc1nc(-c2ccc3c(c2)C(=Cc2cc(Br)c(O)c(Br)c2)C(=O)N3)cs1 | -1.06% |
| COc1ccc(-c2ccncc2)cc1C(N)=O | 2.73% |
| CC1=C(C(=O)Nc2ccc3[nH]ncc3c2)C(c2ccc(Cl)c(Cl)c2)CC(=O)N1 (stereo not drawn) | 0.6% |
| Fc1cccc(COc2ccc(Nc3ncnc4sc(-c5cccs5)cc34)cc2Cl)c1 | 0.32% |
| CN1CCC(C(=O)Nc2n[nH]c3nnc(-c4ccccc4)cc23)CC1 | 2.64% |
| Cc1nn(C)c2cc(N(C)c3ccnc(Nc4cccc(S(N)(=O)=O)c4)n3)ccc12 | 1.21% |
| COC(=O)Nc1nc2cc(Oc3ccc(NC(=O)Nc4cccc(C(=O)O)c4)cc3)ccc2[nH]1 | 0.18% |
| CS(=O)(=O)CCNCc1nc(-c2ccc3ncnc(Nc4ccc(F)c(Cl)c4)c3c2)cs1 | 0.64% |
| CS(=O)(=O)CCNCc1ccc(-c2ccc3ncnc(Nc4ccc(OCc5ccccc5)c(Cl)c4)c3c2)o1 | 0.62% |
| COC(=O)Nc1nc2cc(Oc3cccc(NC(=O)Nc4cc(C(F)(F)F)ccc4F)c3)ccc2[nH]1 | -0.27% |
